# Bioassay records from PubChem BioAssay.
# Rows were chosen to be rich in hits. Some 1.9% of all compounds tested hit in one or more screens of this group.
# S1P3 antagonist: S1P3 (human) receptor antagonism. inhibition, % at 4.98 µM. CHO S1P3 NFAT-BLA reporter, FRET fluorescence, antagonist mode. Q99500. hit rate 0.27% among 170,000. AID 485;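 active means inhibition above the plate cutoff, the mean inhibition of test wells on that plate plus 3 SD, cut at about 28% in these data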;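 further: cells challenged with S1P at its EC80 of 0.8 µM; blue over green emission ratio from cleaved BLA substrate after 4 h stimulation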
# Target sequence (Q99500 whole entry, looked up): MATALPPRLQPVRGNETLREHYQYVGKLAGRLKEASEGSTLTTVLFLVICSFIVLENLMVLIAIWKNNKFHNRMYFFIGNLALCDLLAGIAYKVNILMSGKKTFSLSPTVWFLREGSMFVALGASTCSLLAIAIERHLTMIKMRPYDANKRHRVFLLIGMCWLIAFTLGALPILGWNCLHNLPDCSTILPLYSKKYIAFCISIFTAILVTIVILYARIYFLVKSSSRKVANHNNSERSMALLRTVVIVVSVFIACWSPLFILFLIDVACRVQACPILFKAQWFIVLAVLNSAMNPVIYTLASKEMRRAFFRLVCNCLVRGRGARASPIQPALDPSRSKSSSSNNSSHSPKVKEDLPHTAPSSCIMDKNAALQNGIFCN
# EP2 modulator: modulators of human EP2 prostaglandin E2 receptor; induction, % at 25 µM; P43116; AID 940; hit rate 0.83% among 260,000; EP2-expressing cells, cAMP HTRF FRET, PGE2 co-stimulation;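 active means compounds whose cAMP rise, as percent of the full-agonist control response, exceeds 60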;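 further: rat C6 glioma line stably carrying human EP2 under a CMV promoter; the protocol text gives 20 µM as final concentration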
# Pf gametocyte: kills late stage P. falciparum gametocytes; hit rate 0.065% among 150,000; AID 743093; inhibition, % at 10.9 µM; P. falciparum stage V gametocytes, ATP luminescence, 24 h;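 active means inhibition above the mean plus 3 SD of compounds within the control limits, set per campaign, cut at about 38% in these data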
# S1P4 antagonist: human S1P4 receptor antagonism; hit rate 0.26% among 220,000; inhibition, % at 4.98 µM; S1P4-expressing cells, antagonist mode, reporter read-out; AID 1510; in the data active means inhibition above about 29%
# S1P4 ag: activates the human S1P4 receptor; hit rate 0.35% among 220,000; S1P4-expressing cell line, agonist reporter assay; AID 1509; activation, % at 4.98 µM; O95977; in the data active means activation above about 11%
# EP2 antag: blocks the human prostaglandin E2 receptor EP2; P43116; C6 glioma cells expressing human EP2, cAMP TR-FRET; cells stimulated with saturating PGE2; inhibition, % at 25 µM; hit rate 0.52% among 260,000;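 active means percent inhibition above 40 after rounding to a whole number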;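 further: rat C6 glioma host cells with rolipram phosphodiesterase inhibitor present; the protocol text gives 20 µM as final concentration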
# EP2 cAMP induct: human EP2 receptor cAMP induction, negative in counter-screens; shares compounds with EP2 modulator; C6 glioma EP2 cells, cAMP HTRF induction; plus low (about EC15) PGE2 agonist; calls only at 20 µM (by protocol); hit rate 47% among 1,300;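 active means cAMP induction above 50% in the main assay while under 30% in all four parallel counter assays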;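 further: rat C6 glioma cells stably expressing human EP2 receptor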
# Hits are given with their value; – = inactive; · = no result given; + = active, no number; ! = not confirmed by another sample.
SMILES,S1P3 antagonist,EP2 modulator,Pf gametocyte,S1P4 antagonist,S1P4 ag,EP2 antag,EP2 cAMP induct
CC(C)c1nc(SCC(=O)N2CCOCC2)c2c3c(sc2n1)CCCC3,·,–,·,·,·,–,·
CCc1ccc(Nc2ncc3c(n2)CC(c2ccc(OC)cc2)CC3=O)cc1 (stereo not drawn),·,–,–,–,–,–,·
N#CC1=C(N)C(C#N)(C#N)C2=CCSCC2C1c1ccc(Cl)s1 (stereo not drawn),·,–,·,·,·,–,·
COc1cccc(OC)c1C(=O)N1CCN(S(C)(=O)=O)CC1,·,–,·,·,·,–,·
COc1ccc2cc(CN(Cc3cccs3)Cc3nnnn3Cc3ccc(F)cc3)c(=O)[nH]c2c1,·,–,·,·,·,–,·
COc1cc(/C=C2/C(=O)NN(c3cccc(C)c3)C2=O)cc([N+](=O)[O-])c1O,–,–,–,–,–,–,·
COc1ccc(C2=NN(C(=O)c3cccs3)C(c3ccccc3O)C2)cc1 (stereo not drawn),–,71,·,–,–,–,+
CCOC(=O)c1c(-c2cccc([N+](=O)[O-])c2)csc1N,–,–,–,–,–,–,·
CCOC(=O)c1c(NC(=O)CSc2nnc(N)s2)sc(C)c1-c1ccc(C)cc1,–,65,·,–,–,–,+
O=C(NCc1ccco1)c1ccc(S(=O)(=O)NCC2CCCCC2)cc1,·,–,·,·,·,–,·
FC(F)(F)c1nc(=S)c2ccccc2[nH]1,–,71,·,–,–,–,–
COc1ccc(Nc2nc(-c3cc4cccc(OC)c4oc3=O)cs2)cc1,–,71,–,–,–,–,+
CCOC(=O)Cc1csc(NC(=O)c2cc(=O)c3ccccc3o2)n1,–,84,·,–,–,–,+
COc1ccc(C(=O)/C(=C/O)N=Nc2ccc(F)cc2)cc1,–,69,–,–,–,–,+
COCCOC(=O)c1c(C)oc2ccc(OCc3ccccc3)cc12,–,65,–,–,–,–,–
Cc1cccc(N=N/C(=C\O)C(=O)c2ccc(Br)cc2)c1,–,97,–,–,–,–,+
COc1ccc(CCNC(=O)c2ccc(-c3ccc([N+](=O)[O-])cc3Cl)o2)cc1OC,–,–,–,–,–,–,·
COc1ccc(C2=NN(C(=O)c3cccs3)C(O)(C(F)(F)F)C2)cc1 (stereo not drawn),–,98,–,–,–,–,+
Cc1ccc(C(C)C)c(OCc2ccc(-c3nnco3)cc2)c1,–,66,–,–,–,–,–
Cc1ccc(C(=O)c2coc3ccc(OCC(=O)O)cc23)cc1,–,69,–,–,–,–,+
O=S1(=O)CCN(Cc2ccc(F)cc2)CC1,–,–,–,–,–,–,·
O=C(O)COc1ccc2occ(C(=O)c3ccccc3)c2c1,–,66,·,–,–,–,+
O=C(O)c1cc(C(=O)O)cc(N2C(=O)c3ccccc3C2=O)c1,·,87,·,·,·,–,+
CCCCNc1nc(-c2ccccc2)c(C(=O)OCC)cc1C#N,·,65,–,–,–,–,+
CC(C)C(=O)Nc1nnc(CCN2CCCCC2)s1,·,–,–,–,–,–,·
SMILES,S1P3 antagonist,EP2 modulator,Pf gametocyte,S1P4 antagonist,S1P4 ag,EP2 antag,EP2 cAMP induct
Cc1ccc2[nH]c(=O)c(C(c3nnnn3Cc3ccccc3)N3CCc4ccccc43)cc2c1 (stereo not drawn),·,–,–,–,–,–,·
COc1cccc(/C(O)=C2/C(=O)C(=O)N(CCCN(C)C)C2c2cccs2)c1 (stereo not drawn),·,–,·,·,·,–,·
Cc1ccc(C(Sc2ccccc2)C(Cn2cncn2)C(=O)c2ccccc2)cc1 (stereo not drawn),·,73,·,–,–,–,+
Cc1cccc(C)c1NC(=O)CSc1nnc(-c2ccoc2C)n1CC1CCCO1 (stereo not drawn),·,–,·,·,·,–,·
CCC1CCc2c(sc3ncnc(N4CCOCC4)c23)C1 (stereo not drawn),–,–,–,–,–,–,+
Cc1cccnc1N(C(=O)Nc1cccc(Cl)c1)C1=NCC(C)(C)S1,–,70,–,–,–,–,+
O=[N+]([O-])c1ccccc1N=Nc1c(O)[nH]c2ccc(S(=O)(=O)O)cc12,·,–,·,·,·,–,·
CC(=O)Nc1nnc(CCN2CCCCC2)s1,·,72,–,–,–,–,–
CCn1c(N2CCC(C(=O)NCC(C)O)CC2)nc2ccccc21 (stereo not drawn),·,–,·,·,·,·,·
Cc1sc2nc(C3CC3)n(C3CCN(C(=O)C4CCCC4)CC3)c(=O)c2c1C,·,–,·,·,·,·,·
CCOC(=O)C1=C(N)OC2=C(C(=O)CC(C)(C)C2)C1c1ccc(CC)s1 (stereo not drawn),–,73,–,–,–,–,+
Cc1cccnc1N(C(=O)Nc1ccccc1)C1=NCC(C)(C)S1,–,86,·,–,–,–,+
CCOc1ccc2c(C)cc(=O)oc2c1OCC,·,–,·,–,–,–,·
C[C@H](Cn1nnc2ccccc21)NC(=O)c1ccc(=O)[nH]c1,·,–,·,·,·,–,·
Cc1ccc(C)c(CN2C(=O)C(C)Oc3ccc(C)cc32)c1 (stereo not drawn),–,80,–,–,–,–,+
CCC(C)NC(=O)c1cc2sccc2n1C (stereo not drawn),·,–,·,·,·,–,·
Cc1ccc(S(=O)(=O)N(CC(=O)N=Nc2c(O)[nH]c3ccccc23)c2ccc(C)c(C)c2)cc1,–,67,–,–,–,–,+
Cc1ccccc1N=C1SCC(=O)N1Cc1ccccc1,–,67,·,–,–,–,+
CCC(c1nnnn1Cc1ccccc1)N(Cc1cc2cc(C)c(C)cc2[nH]c1=O)C1CCCCC1 (stereo not drawn),·,–,·,·,·,–,·
O=C(Cn1cnc2ccccc2c1=O)NC1(c2ccc3c(c2)OCO3)CCCC1,·,–,·,·,·,·,·
C=CCn1c(N2CCC(C(=O)NCc3ccc4c(c3)OCO4)CC2)nc2ccccc21,·,–,·,·,·,–,·
COC(=O)c1ccc(CSc2ncnc3c2oc2ccccc23)o1,–,66,–,–,–,–,–
CCOc1ccc2[nH]c(=O)c(CN(Cc3nnnn3C3CCCCC3)C3CCCC3)cc2c1,·,–,·,·,·,–,·
OC(CN1CCN(c2ccccc2F)CC1)c1ccc2c(c1)OCCCO2 (stereo not drawn),·,–,·,·,·,–,·
C=CCOc1c(Br)cc(/C=N/n2c(CC)n[nH]c2=S)cc1Br,–,75,–,–,–,–,+
SMILES,S1P3 antagonist,EP2 modulator,Pf gametocyte,S1P4 antagonist,S1P4 ag,EP2 antag,EP2 cAMP induct
Nc1ncnc2c1ncn2[C@@H]1O[C@H](CO)[C@@H](O)[C@H]1O,–,–,·,–,–,–,·
CCSc1cc(N2CCOCC2)nc(-c2ccccc2)n1,–,65,–,–,–,–,+
COc1cc2ccccc2cc1C(=O)NC(=S)Nc1cccc(C(=O)O)c1,–,95,–,–,–,–,+
Cc1csc(NC(=O)CSc2nnc(-c3cccnc3)n2-c2ccc(C)c(C)c2)n1,·,–,·,·,·,–,·
OCCCNc1nc(-c2ccc(Cl)cc2)nnc1-c1ccc(Br)cc1,–,77,·,–,–,–,+
CCn1c(SCC(=O)N2CCc3ccccc32)nnc1-c1cc2ccccc2cc1O,·,–,·,·,·,–,·
CN(C)c1oc(-c2ccccc2Cl)nc1P(=O)(c1ccccc1)c1ccccc1,·,71,·,–,–,–,+
O=C(O)c1cccc(N2C(=O)c3ccc4c5c(ccc(c35)C2=O)C(=O)N(c2cccc(C(=O)O)c2)C4=O)c1,–,–,–,–,–,–,·
CC(C)CCn1c(O)c(N=NC(=O)c2ccco2)c2ccccc21,–,73,–,–,–,–,–
